A number with no mark means an inactive call. Calls of active or inactive are those of the source. Cut-off read from the data, not from the text of the source: active = inhibition above about 50%; inactive = the rest.

Prolyl endopeptidase-like (Mus musculus), sequence (Q8C167 whole entry, looked up): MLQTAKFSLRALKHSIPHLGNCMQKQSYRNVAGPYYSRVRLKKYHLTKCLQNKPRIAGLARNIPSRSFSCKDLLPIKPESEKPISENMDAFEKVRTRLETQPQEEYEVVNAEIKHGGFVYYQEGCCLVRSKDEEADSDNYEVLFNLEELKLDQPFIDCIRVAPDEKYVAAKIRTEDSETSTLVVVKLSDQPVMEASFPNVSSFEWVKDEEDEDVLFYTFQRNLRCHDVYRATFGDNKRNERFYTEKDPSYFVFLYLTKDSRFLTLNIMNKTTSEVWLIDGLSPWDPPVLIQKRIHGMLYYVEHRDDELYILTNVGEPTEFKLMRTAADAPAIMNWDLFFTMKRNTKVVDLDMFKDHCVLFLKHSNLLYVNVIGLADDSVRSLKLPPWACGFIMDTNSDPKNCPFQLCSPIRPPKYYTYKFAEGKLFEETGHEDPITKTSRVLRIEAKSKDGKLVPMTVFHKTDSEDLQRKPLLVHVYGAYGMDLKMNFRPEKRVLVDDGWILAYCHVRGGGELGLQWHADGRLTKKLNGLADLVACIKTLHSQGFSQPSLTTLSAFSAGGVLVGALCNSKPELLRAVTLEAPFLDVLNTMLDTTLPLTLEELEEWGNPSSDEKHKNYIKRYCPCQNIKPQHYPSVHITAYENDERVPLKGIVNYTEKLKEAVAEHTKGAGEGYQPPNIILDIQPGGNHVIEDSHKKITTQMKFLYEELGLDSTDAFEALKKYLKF

This assay addresses Prolyl endopeptidase-like (Mus musculus) (UniProt Q8C167). Kind of assay: purified PREPL inhibitors, PREPL inhibitor project, biochemical, gel-based competitive ABPP, fluorescence, HTS hits (AID 624481). The following applies: at 20 µM, stronger effect = higher value.
Broadly, the inhibition is the change of the read-out against control, counted positive when it falls. Regarding `C1=C(c2c[nH]c3ccccc23)CCNC1`, the inhibition was -17%. To `COc1ccc2[nH]c(C)c(CCNCc3cn(C)c4ccccc34)c2c1` belongs 16%.

`Brc1ccc(-[n+]2c(-c3ccccc3)cc(-c3ccccc3)cc2-c2ccccc2)cc1`: the inhibition is -32%.

`CC(C)Cc1[nH]c(=O)c(C#N)c2c1CCC2`: the inhibition is 57% (active). To `COc1ccc2[nH]c(C)c(CCNCc3cc(OC)c4c(c3)OCO4)c2c1` belongs -15%.

Regarding `Clc1ccc(C[n+]2c(-c3ccccc3)cc(-c3ccccc3)cc2-c2ccccc2)cc1`, the inhibition is -51%. The result for `O=C(c1ccc2c(c1)N(Cc1ccccc1)CCS2)N1CCC2(CC1)OCCO2` reads -19%.

On to `CCOc1cccc(=NC2CCCCC2)c2c(C)[nH]c(C)c12`, for which the inhibition is 13%. As for `C=CCn1c(O)c(C(CC)=NCCc2c[nH]c3ccccc23)c(=O)[nH]c1=O`, the inhibition was 43%. Take `NC(N)=NN=Cc1ccc(N(c2ccccc2)c2ccccc2)cc1`: the inhibition was -64%.

Take `C=CCn1c(O)c(C(CC)=NCc2ccc3c(c2)OCO3)c(=O)[nH]c1=O`: the inhibition was 32%.

Take `O=C(c1ccc2c(c1)N(Cc1ccc(F)cc1)CCS2)N1CCC2(CC1)OCCO2`: the inhibition is -13%.

In the case of `Cc1ccc(CN2CCSc3ccc(C(=O)N4CCC5(CC4)OCCO5)cc32)cc1`, the inhibition was -8%.

With `Cc1ccc(C[n+]2c(-c3ccc(C)cc3)cc(-c3ccc(C)cc3)cc2-c2ccc(C)cc2)cc1`, the inhibition is 1%.

Values taken from PubChem BioAssay AID624481 (The Scripps Research Institute Molecular Screening Center, 2012).
